Unmarked numbers belong to inactive results. Records with an inconclusive call do not appear. Entries that show only a call come without a potency. Calls of active or inactive are those of the source. The call rests on the fitted dose curve; in most records, active means well fitted curve in the direction sought with a large enough effect; inconclusive means small, poorly fitted or top-dose-only effect, or another doubt; inactive means no such curve, though single readings can be large; an effect the other way counts as inactive or inconclusive.
Legend:
[1] = molecular target: Glutathione peroxidase 1 (Homo sapiens) (UniProt P07203); test: Primary qHTS Assay for Inhibitors of Recombinant Selenoprotein Glutathione Peroxidase 1 (GPX1) (AID 1845191); further: nearly all actives have a fitted effect of over 65% in size
Summary of the method: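 Recombinant GPX1 (10 nM final) was preincubated with compound for 30 min at room temperature, then reacted with 1 mM GSH, 0.5 mM CHP, 0.5 mM NADPH and 100 nM glutathione reductase; NADPH fluorescence (340/450 nm) was read at 0 and 15 min.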

[2] = molecular target: Phospholipid hydroperoxide glutathione peroxidase GPX4 (Homo sapiens) (UniProt P36969); test: Primary qHTS Assay for Inhibitors of Recombinant Selenoprotein Glutathione Peroxidase 4 (GPX4) (AID 1845192); further: nearly all actives have a fitted effect of over 65% in size; on activity change, negative = inhibition: series mostly up to about 50 µM
Summary of the method: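 GR-coupled readout: 100 nM GR, 1 mM GSH, 0.5 mM NADPH; NADPH fluorescence (ex 340/em 450 nm) read at t=0 and after 15 min RT. GPX4 200 nM, preincubated 30 min with compound; substrate 0.5 mM CHP.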

[3] = molecular target: Luciferin 4-monooxygenase (Photinus pyralis) (UniProt P08659); test: Primary firefly luciferase (FLuc) qHTS assay for identification of artifact compounds. (AID 1845220); further: nearly all actives have a fitted effect of over 60% in size; on activity change, negative = inhibition: series mostly up to about 54 µM
Summary of the method: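 Reaction readout was CCD-imaged luminescence, taken 5 min after adding 10 nM purified firefly enzyme to compound-treated wells holding 10 uM luciferin and ATP in pH 7.6 buffer.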

[4] = Primary fluorescence-based thiol-reactive (MSTI) qHTS assay for identification of artifact compounds. (AID 1845221); further: nearly all actives have a fitted effect of over 65% in size; further: potency means the concentration at half of the fitted maximal effect;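 on activity change, negative = thiol reactive: series mostly up to about 54 µM; thiol-reactive compounds lower the probe fluorescence signal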
Summary of the method: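 Thiol-reactive compounds detected by quenching of 4 uM MSTI fluorescence (525/598 nm) after 1 h room-temperature dark incubation in PBS pH 7.4, 2% DMSO. qHTS titration; percent inhibition Hill-fitted against Acetyl-MSTI/MSTI controls.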

[5] = system: Nanoluciferase (engineered Oplophorus gracilirostris luciferase); test: Primary Nanoluciferase (NLuc) qHTS assay for identification of artifact compounds. (AID 1845222);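 further: NLuc secreted into diluted conditioned medium of S16 cells; series mostly up to about 54 µM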
Summary of the method: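 Concentration-response data were obtained by luminescence after 5 min with Nano-Glo substrate at 1:100. The enzyme was diluted S16 NLuc-expressing cell medium, preincubated with compound for 15 min at RT. Curves were fitted with a 4-parameter Hill model.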

[6] = Primary redox qHTS assay for identification of artifact compounds. (AID 1845223)
Summary of the method: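 Amplex Red (25 uM) and HRP (250 mU/mL) in HBSS, with compounds for 15 min, then 250 uM DTT for 30 min, room temperature, dark. Fluorescence 525/598 nm read; normalized to DMSO and 10 uM DA3003; Hill fit.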

Sequence of Phospholipid hydroperoxide glutathione peroxidase GPX4 (Homo sapiens) (P36969 whole entry, looked up): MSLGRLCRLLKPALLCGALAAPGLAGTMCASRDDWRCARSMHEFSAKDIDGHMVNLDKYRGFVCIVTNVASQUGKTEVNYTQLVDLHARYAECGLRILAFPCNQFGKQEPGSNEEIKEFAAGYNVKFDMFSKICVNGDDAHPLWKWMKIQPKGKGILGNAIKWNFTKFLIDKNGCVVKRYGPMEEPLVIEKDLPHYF
Sequence of Glutathione peroxidase 1 (Homo sapiens) (P07203 whole entry, looked up): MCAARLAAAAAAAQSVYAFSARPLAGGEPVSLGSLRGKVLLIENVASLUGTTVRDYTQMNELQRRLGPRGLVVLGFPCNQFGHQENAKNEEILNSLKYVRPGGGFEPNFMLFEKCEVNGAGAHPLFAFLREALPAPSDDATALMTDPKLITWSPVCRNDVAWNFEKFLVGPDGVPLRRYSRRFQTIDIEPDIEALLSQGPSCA

## CCCn1cnc2c(NCc3ccccc3)nc(N[C@H](CC)CO)nc21
[1]
  Potency: inactive
[2]
  Potency: inactive
[3]
  Potency: inactive
[4]
  Potency: inactive
[5]
  Potency: inactive

## COc1cc(C)c(C(=O)O[C@H]2[C@@H](O)[C@H](n3ccc(=O)[nH]c3=O)O[C@@H]2CO)c(OC)c1
[1]
  Potency: inactive
[2]
  Potency: inactive
[3]
  Potency: inactive
[4]
  Potency: inactive
[5]
  Potency: inactive

## COc1cc(/C=C/C(=O)OC2CC(C)=C(C(=O)O)/C2=C/CO[C@@H]2O[C@H](CO)[C@@H](O)[C@H](O)[C@H]2O)ccc1O (stereo partly drawn)
[1]
  Potency: inactive
[2]
  Potency: inactive
[3]
  Potency: inactive
[4]
  Potency: 4.12 µM (active)
[5]
  Potency: inactive
[6]
  Potency: inactive

## O=C(c1ccccn1)c1cnn2c(-c3ccncc3)ccnc12
[1]
  Potency: inactive
[2]
  Potency: inactive
[3]
  Potency: inactive
[4]
  Potency: inactive
[5]
  Potency: inactive

## C=C1CC[C@H]2[C@@](C)(CCC(O)[C@@]2(C)CO)[C@@H]1C/C=C(/C(=O)O)C(O)CO (stereo partly drawn)
[1]
  Potency: inactive
[2]
  Potency: inactive
[3]
  Potency: inactive
[4]
  Potency: 6.56 µM (active)
[5]
  Potency: inactive
[6]
  Potency: inactive

## C[C@@H]1O[C@@H](O[C@@H]2[C@@H](O)[C@H](O[C@@H]3[C@@H](O)[C@@H](O)[C@H](O[C@H]4[C@H](OC(=O)[C@]56CCC(C)(C)C[C@H]5C5=CCC7[C@@]8(C)C[C@H](O)[C@H](O[C@@H]9O[C@H](C(=O)O)[C@@H](O)[C@H](O)[C@H]9O)[C@@](C)(CO)C8[C@H](O)C[C@@]7(C)[C@]5(C)CC6)OC[C@H](O)[C@@H]4O)O[C@H]3C)OC[C@H]2O)[C@H](O)[C@H](O)[C@H]1O (stereo partly drawn)
[1]
  outcome: inactive [at 9.52 µM]
[2]
  activity change, negative = inhibition: -2.98% [at 9.73 µM]
[3]
  outcome: inactive [at 11.6 µM]
[4]
  activity change, negative = thiol reactive: 319% [at 11.5 µM]
[5]
  activity, negative = inhibition: 0.798% [at 11.6 µM]

## O=C(O[C@@H]1O[C@H](CO)[C@@H](O)[C@H](O)[C@H]1O)c1c(O)cc(O)cc1/C=C/c1ccccc1
[1]
  Potency: inactive
[2]
  Potency: inactive
[3]
  Potency: inactive
[4]
  Potency: 7.33 µM (active)
[5]
  Potency: inactive
[6]
  Potency: inactive

## CC1(C)OC(=O)C(OCC2CC2)=C1c1ccc(S(C)(=O)=O)cc1
[1]
  Potency: inactive
[2]
  Potency: inactive
[3]
  Potency: inactive
[4]
  Potency: inactive
[5]
  Potency: inactive
[6]
  Potency: inactive

## C/C=C(\C)C(=O)O[C@@H]1CC2[C@@H](CC=C3C[C@@H](O[C@H]4C[C@H](OC)[C@H](O[C@H]5C[C@H](OC)[C@H](O[C@H]6C[C@H](OC)[C@H](O[C@H]7C[C@@H](OC)[C@H](O[C@@H]8O[C@H](CO)[C@@H](O)[C@H](O)[C@H]8O)[C@@H](C)O7)[C@@H](C)O6)[C@@H](C)O5)[C@@H](C)O4)CC[C@@]32C)[C@@]2(O)CC[C@H](C(C)=O)[C@@]12C (stereo partly drawn)
[1]
  activity, negative = inhibition: -14% [at 9.52 µM]
[2]
  activity change, negative = inhibition: -7.77% [at 9.73 µM]
[3]
  activity change, negative = inhibition: 2.2% [at 11.6 µM]
[4]
  activity change, negative = thiol reactive: 10.3% [at 11.5 µM]
[5]
  activity, negative = inhibition: 4.8% [at 11.6 µM]
[6]
  redox activity (% of DA3003): -9.41% [at 11.5 µM]

## CCC(C)/C=C(C)/C=C/C1=CC2=C(Cl)C(=O)C(C)(OC(C)=O)C(=O)C2=CN1CCCC(=O)O (stereo not drawn)
[1]
  Potency: inactive
[2]
  Potency: inactive
[3]
  Potency: inactive
[4]
  Potency: 0.367 µM (active)
[5]
  Potency: inactive

## C[C@@H]1O[C@@H](O[C@H]2[C@H](OC(=O)[C@]34CCC(C)(C)C[C@H]3C3=CCC5[C@@]6(C)C[C@H](O)[C@H](O[C@@H]7O[C@H](CO)[C@@H](O[C@@H]8O[C@H](CO)[C@@H](O)[C@H](O)[C@H]8O)[C@H](O)[C@H]7O)[C@@](C)(CO)C6[C@H](O)C[C@@]5(C)[C@]3(C)C[C@H]4O)OC[C@H](O)[C@@H]2O)[C@H](O)[C@H](O)[C@H]1O[C@@H]1OC[C@@H](O)[C@H](O[C@@H]2OC[C@](O)(CO)[C@H]2O)[C@H]1O (stereo partly drawn)
[1]
  activity, negative = inhibition: -19.6% [at 9.52 µM]
[2]
  activity change, negative = inhibition: -11% [at 9.73 µM]
[3]
  activity change, negative = inhibition: -27.8% [at 11.6 µM]
[4]
  activity change, negative = thiol reactive: -12.6% [at 11.5 µM]
[5]
  activity, negative = inhibition: 2.77% [at 11.6 µM]

## COc1cc(C(=O)OC[C@H]2O[C@H](O[C@@]3(CO)O[C@@H](CO)[C@H](O)[C@H]3O)[C@H](O)[C@@H](O)[C@@H]2O)ccc1O
[1]
  Potency: inactive
[2]
  Potency: inactive
[3]
  Potency: inactive
[4]
  Potency: inactive
[5]
  Potency: inactive
[6]
  Potency: inactive

## CC(C)=CCCC1(C)Oc2cc3c(c4c2C2C(O4)C(C)(O)CCC21)CN(C(CCC(=O)O)C(=O)O)C3=O (stereo not drawn)
[1]
  Potency: inactive
[2]
  Potency: inactive
[3]
  Potency: inactive
[4]
  Potency: inactive
[5]
  Potency: inactive
[6]
  Potency: inactive

## CO[C@@H](Cc1ccc(OCCc2nc(-c3ccccc3)oc2C)c2ccsc12)C(=O)O
[1]
  Potency: inactive
[2]
  Potency: inactive
[3]
  Potency: inactive
[4]
  Potency: inactive
[5]
  Potency: inactive

## O=S(=O)(Nc1ccc(C(O)(C(F)(F)F)C(F)(F)F)cc1)c1cccs1
[1]
  Potency: inactive
[2]
  Potency: inactive
[3]
  Potency: inactive
[4]
  Potency: inactive
[5]
  Potency: inactive
[6]
  Potency: inactive

## CC1CCC2(C)C(CC(O)C(O)C23CO3)C1(C)CCC1=CC(=O)OC1O (stereo not drawn)
[1]
  Potency: inactive
[2]
  Potency: inactive
[3]
  Potency: inactive
[4]
  Potency: inactive
[5]
  Potency: inactive

## CC(C)=CC/C=C(/C)[C@H]1CC[C@]2(C)[C@@H]1[C@H](O)CC1[C@@]3(C)CC[C@H](O)C(C)(C)[C@@H]3[C@@H](O[C@@H]3O[C@H](CO)[C@@H](O)[C@H](O)[C@H]3O[C@@H]3O[C@@H](C)[C@H](O)[C@@H](O)[C@H]3O)C[C@]12C (stereo partly drawn)
[1]
  Potency: inactive
[2]
  Potency: inactive
[3]
  Potency: inactive
[4]
  Potency: inactive
[5]
  Potency: inactive

## CC1=CC(=O)CC(C)(CO[C@@H]2O[C@H](CO)[C@@H](O)[C@H](O)[C@H]2O)C1(O)/C=C/C(C)=C/C(=O)O (stereo partly drawn)
[1]
  Potency: inactive
[2]
  Potency: inactive
[3]
  Potency: inactive
[4]
  Potency: 13 µM (active)
[5]
  Potency: inactive
[6]
  Potency: inactive

## CCCCNC(=O)[C@@H]1Cc2ccccc2N1C(=O)[C@@H](N)CC
[1]
  Potency: inactive
[2]
  Potency: inactive
[3]
  Potency: inactive
[4]
  Potency: inactive
[5]
  Potency: inactive
[6]
  Potency: inactive

## CC(C)[C@H]1CCC(CO)=C[C@@H]1/C=C(\CO)C(=O)O
[1]
  Potency: inactive
[2]
  Potency: inactive
[3]
  Potency: inactive
[4]
  Potency: inactive
[5]
  Potency: inactive
[6]
  Potency: inactive

## O=C(O[C@H]1[C@@H]2C=CO[C@@H](O[C@@H]3O[C@H](CO)[C@@H](O)[C@H](O)[C@H]3O)[C@@H]2[C@@]2(CO)O[C@@H]12)c1ccc(O)c(O)c1
[1]
  Potency: inactive
[2]
  Potency: inactive
[3]
  Potency: inactive
[4]
  Potency: 3.27 µM (active)
[5]
  Potency: inactive
[6]
  Potency: inactive

## c1ccc(Cc2ncc3c(n2)CCNCC3)cc1
[1]
  Potency: inactive
[2]
  Potency: inactive
[3]
  Potency: inactive
[4]
  Potency: inactive
[5]
  Potency: inactive
[6]
  Potency: inactive
